Inconclusive results are not listed. Active and inactive are the calls of the source. How the source made its calls, unless noted: active means hit-call score of the fitted dose curve at least 0.9, where 1 is the maximum; inactive means score below 0.9.
Assays:
[1] = read-out: Monocyte Chemoattractant Protein-1 (MCP1), CCL2 (gene 6347); experiment: BSK_LPS_MCP1: BioMAP Diversity Plus: LPS Assay for Monocyte Chemoattractant Protein-1 (MCP1) Biomarker Activity (AID 2283081); conditions: primary human HUVEC with PBMC; actives raise or lower the signal;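 on AC50: secreted MCP-1 protein quantified by ELISA in culture supernatant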
Summary of the method: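 Secreted MCP-1 read by ELISA at 24 h post-dosing in an LPS-activated co-culture of endothelial cells with peripheral blood mononuclear cells. Fits run in both directions, DMSO as baseline; parallel SRB staining tracks overt cytotoxicity.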

[2] = BSK_LPS_PGE2: BioMAP Diversity Plus: LPS Assay for Prostaglandin E2 (PGE2) Biomarker Activity (AID 2283082); conditions: primary human HUVEC with PBMC; actives raise or lower the signal;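 on AC50: secreted prostaglandin E2 measured by ELISA in LPS-stimulated co-culture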
Summary of the method: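 Compounds were added to the LPS co-culture of endothelium and PBMC, and PGE2 was measured by ELISA after 24 h. Responses in either direction were fitted with DMSO as baseline.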

[3] = read-out: Macrophage colony-stimulating factor (MCSF), CSF1 (gene 1435); experiment: BSK_LPS_MCSF: BioMAP Diversity Plus: LPS Assay for Macrophage colony-stimulating factor (MCSF) Biomarker Activity (AID 2283083); conditions: primary human HUVEC with PBMC; actives raise or lower the signal
Summary of the method: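 Bidirectional fitting against DMSO was applied to M-CSF levels read by ELISA at 24 h post-dose. The system pairs human umbilical vein endothelium with peripheral blood mononuclear cells; parallel SRB staining tracked cytotoxicity.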

[4] = read-out: Tissue Factor, F3 (gene 2152); experiment: BSK_LPS_TissueFactor: BioMAP Diversity Plus: LPS Assay for Tissue Factor Biomarker Activity (AID 2283084); conditions: primary human HUVEC with PBMC; actives raise or lower the signal
Summary of the method: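 Compound was added to an endothelial cell/PBMC co-culture, and after 24 h tissue factor (CD142) was read by ELISA. Gain or loss of signal was fitted against a DMSO baseline, and parallel SRB staining (560 nm) tracked overt cytotoxicity.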

[5] = read-out: Tumor necrosis factor (Homo sapiens) (UniProt P01375); experiment: BSK_LPS_TNFa: BioMAP Diversity Plus: LPS Assay for Tumour Necrosis Factor alpha (TNFa) Biomarker Activity (AID 2283085); conditions: primary human HUVEC with PBMC; actives raise or lower the signal;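 on AC50: TNFa protein level quantified by ELISA in the co-culture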
Summary of the method: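 Cells (umbilical vein endothelium plus peripheral blood mononuclear cells) were dosed with chemical, incubated 24 h, then TNFa was quantified by ELISA; values derive from bidirectional fitting with DMSO as baseline.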

[6] = read-out: Vascular cell adhesion molecule 1 (VCAM1), VCAM1 (gene 7412); experiment: BSK_LPS_VCAM1: BioMAP Diversity Plus: LPS Assay for Vascular cell adhesion molecule 1 (VCAM1) Biomarker Activity (AID 2283086); conditions: primary human HUVEC with PBMC; actives raise or lower the signal
Summary of the method: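 Cells are dosed in an LPS-stimulated endothelial/mononuclear co-culture and, after 24 h, VCAM-1 is quantified by ELISA. Activity in either direction is fitted relative to the DMSO negative control.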

CD38, CD38 (gene 952) = experiment: BSK_SAg_CD38: BioMAP Diversity Plus: SAg Assay for CD38 Biomarker Activity (AID 2283087); conditions: primary human HUVEC with PBMC; actives raise or lower the signal
Summary of the method: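 CD38 quantified by ELISA (fluorescence) in a superantigen-activated endothelial cell–PBMC co-culture at 24 h post-dose. Activity fitted in both directions relative to DMSO; parallel SRB and Alamar Blue cytotoxicity read-outs.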

CD40, CD40 (gene 958) = experiment: BSK_SAg_CD40: BioMAP Diversity Plus: SAg Assay for CD40 Biomarker Activity (AID 2283088); conditions: primary human HUVEC with PBMC; actives raise or lower the signal
Summary of the method: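 CD40 is measured by fluorescence ELISA in an endothelial/PBMC primary human co-culture at 24 h post-dose. Fitting is bidirectional, DMSO baseline. Parallel SRB staining (560 nm) flags cytotoxicity.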

[7] = read-out: Monocyte Chemoattractant Protein-1 (MCP1), CCL2 (gene 6347); experiment: BSK_SAg_MCP1: BioMAP Diversity Plus: SAg Assay for Monocyte Chemoattractant Protein-1 (MCP1) Biomarker Activity (AID 2283090); conditions: primary human HUVEC with PBMC; actives raise or lower the signal
Summary of the method: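 Values derive from bidirectional fitting of ELISA-measured MCP1 against DMSO controls. Readings were taken 24 h after dosing human vascular endothelial cells co-cultured with peripheral blood mononuclear cells under superantigen stimulation.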

[8] = read-out: E-selectin (Homo sapiens) (UniProt P16581); experiment: BSK_SAg_Eselectin: BioMAP Diversity Plus: SAg Assay for Eselectin Biomarker Activity (AID 2283091); conditions: primary human HUVEC with PBMC; actives raise or lower the signal
Summary of the method: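 Cell-surface E-selectin is read by ELISA at 24 h in the SAg co-culture of HUVEC and PBMC. Curves are fitted in both directions relative to DMSO. Parallel SRB total-protein staining tracks overt toxicity.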

[9] = read-out: Monokine induced gamma interferon (MIG), CXCL9 (gene 4283); experiment: BSK_SAg_MIG: BioMAP Diversity Plus: SAg Assay for Monokine induced gamma interferon (MIG) Biomarker Activity (AID 2283092); conditions: primary human HUVEC with PBMC; actives raise or lower the signal
Summary of the method: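 Values reflect bidirectional fitting of ELISA-measured MIG against DMSO vehicle, taken 24 h after dosing of a co-culture of human umbilical vein endothelial cells and peripheral blood mononuclear cells.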

[10] = BSK_SAg_PBMCCytotoxicity: PBMC Cytotoxicity Assessment in the BioMAP Diversity Plus: SAg Assay (AID 2283093); conditions: primary human HUVEC with PBMC;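 further: fitted both ways against DMSO so a hit may be loss or gain of signal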;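 on AC50: PBMC superantigen activated with SEB plus TSST-1 one hour after compound addition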
Summary of the method: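 PBMC viability by Alamar Blue reduction, fluorescence read at 546/580 nm after 6 h dye exposure. Cells were dosed 1 h before SEB plus TSST-1 activation (20 ng/mL final each), then held 90 h; endothelial/PBMC human co-culture.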

[11] = read-out: Interleukin-8 (IL8), CXCL8 (gene 3576); experiment: BSK_SAg_IL8: BioMAP Diversity Plus: SAg Assay for Interleukin-8 (IL8) Biomarker Activity (AID 2283094); conditions: primary human HUVEC with PBMC; actives raise or lower the signal
Summary of the method: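 Chemicals were dosed onto a human endothelial–PBMC co-culture, and IL-8 was quantified by ELISA after 24 h. Both increases and decreases were fitted relative to DMSO.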

[12] = BSK_SAg_Proliferation: Cell Proliferation Assessment in the BioMAP Diversity Plus: SAg Assay (AID 2283095); conditions: primary human HUVEC with PBMC;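 further: relative cell number as total protein by SRB absorbance in sub-confluent culture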
Summary of the method: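 Absorbance of sulforhodamine B at 560 nm reports total protein in a human vascular endothelial/PBMC co-culture after 96 h chemical exposure. Gain or loss of signal is fitted in both directions against DMSO.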

[13] = BSK_SAg_SRB: Viability Assessment in the BioMAP Diversity Plus: SAg Assay (AID 2283096); conditions: primary human HUVEC with PBMC;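 further: cells read one day after compound addition; hits may be either gain or loss of signal compared with DMSO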
Summary of the method: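 Compounds were added to a human vascular co-culture of umbilical vein endothelium and PBMC. After 24 h, parallel cultures were fixed with 10% TCA, stained with 0.1% sulforhodamine B and read at 560 nm. Gain or loss of signal was fitted relative to DMSO.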

[14] = molecular target: human CYP2B6, CYP2B6 (gene 1555) (UniProt P20813); experiment: NVS_ADME_hCYP2B6: NovaScreen (NVS) CYP450-related Enzyme Activity (ADME) Assay for human CYP2B6 (AID 2283101; active means hit-call score of the fitted dose curve at least 0.9, where 1 is the maximum)
Summary of the method: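 Compounds were first screened in duplicate at 10 uM against recombinant enzyme, with the fluorescent product measured after 1 hour. Active compounds were retested over a concentration series. Loss of fluorescence versus acetonitrile control was scored as reduced enzyme activity.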

[15] = molecular target: human CYP2C8, CYP2C8 (gene 1558) (UniProt P10632); experiment: NVS_ADME_hCYP2C8: NovaScreen (NVS) CYP450-related Enzyme Activity (ADME) Assay for human CYP2C8 (AID 2283104)
Summary of the method: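 Fluorescence readout of substrate turnover by recombinant CYP2C8 after 0.5 h, baseline acetonitrile. Single-concentration duplicate screen at 10 uM preceded singleton concentration series (max 20 uM) for compounds passing the inhibition threshold.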

[16] = molecular target: human CYP1A2, CYP1A2 (gene 1544) (UniProt P05177); experiment: NVS_ADME_hCYP1A2: NovaScreen (NVS) CYP450-related Enzyme Activity (ADME) Assay for human CYP1A2 (AID 2283102; active means hit-call score of the fitted dose curve at least 0.9, where 1 is the maximum)
Summary of the method: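 Enzyme activity of insect-cell-expressed human CYP1A2 measured by fluorescence 0.5 h after compound addition, relative to acetonitrile. Compounds first tested in duplicate at 10 uM, actives followed up in concentration series.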

Measured: AC50

Chain of E-selectin (Homo sapiens) (P16581 whole entry, looked up): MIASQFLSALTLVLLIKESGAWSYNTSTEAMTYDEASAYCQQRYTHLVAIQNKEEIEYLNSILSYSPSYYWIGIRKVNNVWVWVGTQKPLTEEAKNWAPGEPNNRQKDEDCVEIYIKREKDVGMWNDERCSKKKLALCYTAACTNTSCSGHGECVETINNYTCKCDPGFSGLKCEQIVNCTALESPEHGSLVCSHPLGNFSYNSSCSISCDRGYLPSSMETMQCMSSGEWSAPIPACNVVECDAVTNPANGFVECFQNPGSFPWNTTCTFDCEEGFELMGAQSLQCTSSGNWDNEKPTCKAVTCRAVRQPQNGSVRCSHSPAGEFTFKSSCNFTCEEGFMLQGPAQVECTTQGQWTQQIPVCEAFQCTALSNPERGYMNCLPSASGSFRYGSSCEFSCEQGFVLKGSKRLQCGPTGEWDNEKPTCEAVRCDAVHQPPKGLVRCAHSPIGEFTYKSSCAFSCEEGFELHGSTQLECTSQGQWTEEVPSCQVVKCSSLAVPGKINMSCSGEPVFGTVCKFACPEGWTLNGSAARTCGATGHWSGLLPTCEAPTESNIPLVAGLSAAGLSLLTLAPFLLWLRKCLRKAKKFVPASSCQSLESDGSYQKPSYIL
Chain of Tumor necrosis factor (Homo sapiens) (P01375 whole entry, looked up): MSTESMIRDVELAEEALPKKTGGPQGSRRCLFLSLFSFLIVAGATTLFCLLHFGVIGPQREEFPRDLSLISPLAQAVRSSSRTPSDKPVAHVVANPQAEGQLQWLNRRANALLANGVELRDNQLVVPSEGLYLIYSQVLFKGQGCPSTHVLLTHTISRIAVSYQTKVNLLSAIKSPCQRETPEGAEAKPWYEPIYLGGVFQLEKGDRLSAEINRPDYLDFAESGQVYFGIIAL
Chain of human CYP2C8, CYP2C8 (gene 1558) (P10632 whole entry, looked up): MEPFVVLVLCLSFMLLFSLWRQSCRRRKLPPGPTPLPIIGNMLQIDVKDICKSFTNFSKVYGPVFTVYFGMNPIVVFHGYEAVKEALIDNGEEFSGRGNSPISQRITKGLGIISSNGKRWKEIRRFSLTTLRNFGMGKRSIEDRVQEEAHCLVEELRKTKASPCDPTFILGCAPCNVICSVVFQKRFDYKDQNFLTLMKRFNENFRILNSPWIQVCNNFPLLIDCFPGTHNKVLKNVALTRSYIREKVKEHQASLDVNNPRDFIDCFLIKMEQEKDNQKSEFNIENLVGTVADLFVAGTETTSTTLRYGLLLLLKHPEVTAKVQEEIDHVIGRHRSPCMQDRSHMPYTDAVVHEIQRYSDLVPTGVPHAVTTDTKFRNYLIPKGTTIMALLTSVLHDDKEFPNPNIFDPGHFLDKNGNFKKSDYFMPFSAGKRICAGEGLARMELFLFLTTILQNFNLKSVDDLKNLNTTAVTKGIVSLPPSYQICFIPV
Chain of human CYP2B6, CYP2B6 (gene 1555) (P20813 whole entry, looked up): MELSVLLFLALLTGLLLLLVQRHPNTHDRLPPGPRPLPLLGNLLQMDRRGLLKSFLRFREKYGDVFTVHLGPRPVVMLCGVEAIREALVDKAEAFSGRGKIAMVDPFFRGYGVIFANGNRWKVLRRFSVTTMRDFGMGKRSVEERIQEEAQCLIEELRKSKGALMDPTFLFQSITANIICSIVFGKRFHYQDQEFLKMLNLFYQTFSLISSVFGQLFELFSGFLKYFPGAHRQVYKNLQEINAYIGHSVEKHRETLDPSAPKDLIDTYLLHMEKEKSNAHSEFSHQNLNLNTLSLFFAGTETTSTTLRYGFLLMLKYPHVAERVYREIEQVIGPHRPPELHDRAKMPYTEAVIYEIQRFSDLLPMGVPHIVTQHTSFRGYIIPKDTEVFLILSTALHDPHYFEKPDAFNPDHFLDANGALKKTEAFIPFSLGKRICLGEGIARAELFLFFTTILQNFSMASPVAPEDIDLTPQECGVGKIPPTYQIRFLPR
Chain of human CYP1A2, CYP1A2 (gene 1544) (P05177 whole entry, looked up): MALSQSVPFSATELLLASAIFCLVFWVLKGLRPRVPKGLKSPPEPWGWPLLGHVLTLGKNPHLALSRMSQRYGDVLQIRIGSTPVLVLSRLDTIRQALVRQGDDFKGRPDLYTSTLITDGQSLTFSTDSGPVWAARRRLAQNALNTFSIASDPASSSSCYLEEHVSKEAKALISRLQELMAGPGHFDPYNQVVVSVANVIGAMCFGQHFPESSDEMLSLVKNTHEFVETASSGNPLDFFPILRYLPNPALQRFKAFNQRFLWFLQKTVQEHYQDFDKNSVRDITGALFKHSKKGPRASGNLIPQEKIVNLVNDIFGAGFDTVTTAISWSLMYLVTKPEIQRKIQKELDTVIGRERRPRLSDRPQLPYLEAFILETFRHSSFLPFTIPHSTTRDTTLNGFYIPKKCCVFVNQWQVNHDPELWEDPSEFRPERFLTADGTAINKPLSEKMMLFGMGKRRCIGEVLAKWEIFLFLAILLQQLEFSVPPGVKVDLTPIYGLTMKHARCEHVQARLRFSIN

COC(=O)c1ccccc1C(=O)OC
not listed: [14] | [15] | [16]
inactive: all other assays above

CC1COC(Cn2cncn2)(c2ccc(Oc3ccc(Cl)cc3)cc2Cl)O1 (centres undefined)
active: [1] 31.7 µM | [2] 0.172 µM | [3] 27.6 µM | [4] 30.2 µM | [5] 31.5 µM | [6] 29.7 µM | CD38, CD38 (gene 952) 19.4 µM | CD40, CD40 (gene 958) 18.4 µM | [7] 23.8 µM | [8] 13.1 µM | [9] 31.3 µM | [10] 33.2 µM | [11] 15.8 µM | [12] 14.7 µM | [13] 29.6 µM | [14] 1.71 µM | [15] 2.74 µM

COc1ccc(C(c2ccc(OC)cc2)C(Cl)(Cl)Cl)cc1
inactive: [2] | [4] | [15]
active: [1] 29.7 µM | [3] 20 µM | [5] 12.2 µM | [6] 20 µM | CD38, CD38 (gene 952) 14.9 µM | CD40, CD40 (gene 958) 15.3 µM | [7] 27.1 µM | [8] 14.4 µM | [9] 30.7 µM | [10] 31.5 µM | [11] 11.9 µM | [12] 12 µM | [13] 14.9 µM

CCNc1nc(Cl)nc(NCC)n1
active: [5] 8.37 µM
not listed: [14] | [15] | [16]
inactive: all other assays above

CON(C)C(=O)Nc1ccc(Cl)c(Cl)c1
active: [2] 6.39 µM | [3] 7.53 µM
not listed: [14] | [15] | [16]
inactive: all other assays above

CNC(=S)S
active: [1] 20 µM | [2] 8.25 µM | [3] 9.92 µM | [5] 7.49 µM | [6] 12.4 µM | CD38, CD38 (gene 952) 13.7 µM | [8] 27.5 µM | [10] 14.7 µM | [12] 11.9 µM | [13] 23.3 µM
inactive: [4] | CD40, CD40 (gene 958) | [7] | [9] | [11] | [16]
